Measurements as given in PubChem BioAssay (NCI).
About 79,000 compounds went through this panel and 15% of them were active in at least one assay; those are over-represented in the sample as a whole. Values without a mark were called inactive. Active and inactive are the calls of the source. No stated cut-off is given here; in the data, active means growth inhibition above about 70%; inactive means the rest.

Legend:
[1] = NCI Yeast Anticancer Drug Screen. Data for the rad50 strain (AID 155);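 further: 0% = growth of vehicle-only cultures of the same strain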; conditions: S. cerevisiae rad50 strain growth inhibition; at 50.0 µM; stronger effect = higher value
Outline: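 Compounds were tested on a yeast strain with an engineered DNA damage repair alteration; the reported value is growth inhibition normalised to vehicle treatment.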

[2] = NCI Yeast Anticancer Drug Screen. Data for the mec2-1 strain (AID 157); conditions: S. cerevisiae mec2-1 strain, at 50.0 µM, stronger effect = higher value
Outline: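 Compounds were applied to mec2-1 yeast cells. Their growth was then compared with that of vehicle-treated cultures to give growth inhibition.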

[3] = NCI Yeast Anticancer Drug Screen. Data for the sgs1 mgt1 strain (AID 161);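 further: 0% = growth of cultures given vehicle only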; conditions: S. cerevisiae sgs1 mgt1 strain, at 50.0 µM, stronger effect = higher value
Outline: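 Compounds are added to genetically altered yeast, and growth is compared with cultures given vehicle alone to give percent inhibition.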

[4] = NCI Yeast Anticancer Drug Screen. Data for the cln2 rad14 strain (AID 165);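 further: 0% = growth equal to vehicle treated cultures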; conditions: S. cerevisiae cln2 rad14 strain, at 50.0 µM, stronger effect = higher value
Outline: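 Strain: cln2 rad14 yeast, altered in cell cycle control and DNA damage repair. Read-out: growth inhibition vs vehicle.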

[5] = NCI Yeast Anticancer Drug Screen. Data for the bub3 strain (AID 167); conditions: S. cerevisiae bub3 mutant strain, at 50.0 µM, stronger effect = higher value
Outline: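 Growth of a checkpoint-deficient yeast mutant is measured after compound exposure. Values represent inhibition relative to vehicle.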

[6] = NCI Yeast Anticancer Drug Screen. Data for the mlh1 rad18 strain (AID 175); conditions: S. cerevisiae mlh1 rad18 strain growth inhibition; at 50.0 µM; stronger effect = higher value
Outline: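 A repair-deficient yeast strain is exposed to test compound, and growth is scored relative to vehicle-treated controls.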

SMILES	growth inhibition [1]	growth inhibition [2]	growth inhibition [3]	growth inhibition [4]	growth inhibition [5]	growth inhibition [6]
COc1ccc(NC(=O)CC#N)cc1	7.9%	1.6%	15.8%	6.1%	-3.25%	3.75%
Cc1ccc(NC(=O)Nc2cccc(Cl)c2)cc1C	-0.1%	5.05%	-4.95%	-17.2%	5.1%	-16.6%
COc1ccccc1CNCCCCCCNCCSSCCNCCCCCCNCc1ccccc1OC	6.55%	5.1%	7.4%	-36.7%	-2.35%	32.5%
O=S(=O)(O)c1cc(N=Nc2cc(S(=O)(=O)O)c3cccnc3c2O)ccc1/C=C/c1ccc(N=Nc2cc(S(=O)(=O)O)c3cccnc3c2O)cc1S(=O)(=O)O.[Na+].[Zn+2]	-15.2%	-8.65%	-9.85%	-75.6%	-44%	-86.7%
N[C@@H](C[C@H]1CCC(=O)[C@@H]2O[C@H]12)C(=O)O	-1.5%	-12.8%	-12.5%	0.35%	13.2%	-10.9%
OC1(Cc2ccccn2)CCCc2ccccc21 (stereo not given)	7.5%	9.55%	-1.95%	-15.3%	-8.45%	4.95%
O=Nc1c(O)[nH]c2c(Cl)cccc12	0.1%	-10.2%	-15.2%	-20.4%	-18.2%	-5.25%
CC1(c2ccccc2)OC1(C)c1ccccc1 (stereo not given)	5.7%	-5.6%	-7.65%	-17.1%	21.1%	28.8%
Cc1ccc(NC(=O)C2c3ccccc3-c3ccccc32)cc1	39.4%	16.6%	16.9%	-8.35%	10.9%	21.1%
O=C(CO)CC(=O)CCC(=O)Nc1cccc([N+](=O)[O-])c1	-4.7%	21.5%	0%	42.8%	-12.3%	-4.35%
Oc1ccccc1-c1n[nH]c(=S)n1/N=C/c1ccc(-c2ccc(Br)cc2)o1	-30.5%	-19.2%	-29.2%	-4.35%	-20.1%	-42.9%
O=c1cc(Nc2ccccc2)c2ccccc2[nH]1	-3.3%	-20.1%	7.3%	12.6%	-15.3%	23.3%
Cc1cc(Cl)ccc1N1C(=O)C(=O)C(c2nc3ccccc3s2)/C(=N\NC(=O)c2ccccc2O)C1=O (stereo not given)	-37.9%	0.45%	-9.8%	10.8%	-15.2%	-14.9%
O=C(NCCCc1ccccc1)Nc1ccccc1	16.4%	-0.65%	-8.05%	-10.4%	-1.35%	3.45%
COC1C2C[C@@H](O)CCC2C(C(=O)OCCl)C[C@H]1O (stereo not given in full)	-12.4%	-6.9%	-11%	-27.2%	-10.6%	-30.2%
COc1ccc(OC)c2nc3c(C(=O)NCCN(C)C)cccc3nc12	-15.7%	-25.5%	-55.7%	-35.2%	-31.4%	-68.1%
CC(=O)OCC1OC(n2cnc(C(N)=S)c2N)C(OC(C)=O)C1OC(C)=O (stereo not given)	2.3%	15.8%	11.4%	-10.4%	-2.35%	21.2%
NC(CSS(=O)(=O)O)C(=O)O (stereo not given)	3.05%	-2.4%	-1.55%	-31.9%	-12.8%	2.6%
CCn1c2ccccc2c2cc(N)c(N=Nc3ccc(-c4ccc(N)c(OC)c4)cc3OC)cc21	31.4%	0.65%	27.6%	28.8%	-4%	29.8%
CN1CCCC(C(=O)O)(c2ccccc2)CC1 (stereo not given)	-17.3%	-5.95%	-19.2%	-35.2%	-14.7%	-24.1%

SMILES	growth inhibition [1]	growth inhibition [2]	growth inhibition [3]	growth inhibition [4]	growth inhibition [5]	growth inhibition [6]
CCOC(=O)Cn1c(=O)[nH]c(=O)c2[nH]cnc21	9.85%	-5.35%	-1.3%	9.35%	13.3%	23.8%
C1=CCOCOC1	-2.35%	-24.4%	-2.35%	-8%	-8.95%	-38.1%
CCOC(=O)NOC1CCCCO1 (stereo not given)	1.05%	-6.8%	-3.2%	-14.6%	-10.9%	4.95%
O=c1c2cc([N+](=O)[O-])ccc2sc2ccsc12	1.6%	2.55%	-4.95%	-2.85%	-10.6%	11.9%
O=C(ONC1CCC(CC2CCCCC2)CC1)c1ccccc1 (stereo not given)	98.5% (active)	98.8% (active)	99% (active)	96.8% (active)	98.2% (active)	98.5% (active)
O=C(O)c1c(Br)c(Br)c(Br)c(Br)c1C(=O)Nc1ccc(Cl)cc1C(F)(F)F	1.35%	10.1%	11.1%	-6.55%	0.3%	13.3%
NNC(=O)c1c[nH]c2ccccc2c1=O	3.7%	13.1%	0.85%	-20.6%	5.1%	5.4%
CC1=C(C(=O)NN)CC/C1=N\N	-25.4%	-18.8%	-11.5%	-10.6%	-9.3%	-10.6%
Nc1ccccc1OCOCOc1ccccc1N	-11.7%	-17.8%	-7%	-11.4%	-6.3%	-10.3%
Nc1c(N=Nc2ccccc2)cc(S(=O)(=O)O)c2ccccc12	2.8%	-23.4%	-1.65%	6.65%	3.2%	-2.1%
CCN(CC)C1(C(F)C(F)(F)F)OCC2(CO1)COC(C(F)C(F)(F)F)(N(CC)CC)OC2 (stereo not given)	-10.1%	-13.4%	-0.4%	2.3%	0.8%	6.6%
COc1c(C)c(OC)c(C(=O)CC(C)C)c(OC)c1C	0.4%	5.05%	35.2%	20.4%	19.7%	-29.6%
COc1cccc2c1C1(O)C2CCCC12OCCCO2 (stereo not given)	-26.3%	-10.3%	-50%	6.5%	-29.4%	-31.2%
CCc1c(Cl)c(Cl)c(Cl)c(Cl)c1Cl	2.95%	2.35%	4.15%	-42.5%	-2.9%	13.8%
Cc1cc(C)cc(Cc2ccc3ccccc3c2)c1	2.9%	-3.65%	-1.15%	-12.3%	9.45%	8.45%
N#C/C(=C/NC(=S)N=Nc1c(O)[nH]c2ccccc12)C(N)=O	-33.7%	-51.7%	-19.8%	-6.6%	-0.9%	-18.9%
CCc1nc(N)nc(N)c1-c1ccc(Cl)c(NC(C)=O)c1	8.9%	-3.6%	-7.6%	10.1%	6.6%	1.95%
CC(=O)OC1CCC2(C)C(=CCC3C2CCC2(C)C3CCC23OCCS3)C1 (stereo not given)	34.5%	3.4%	9.35%	9.1%	-4.35%	8.5%
Cc1ccc(-n2c(C)n[nH]c2=O)cc1	-10.7%	-18%	-9.8%	8%	-4.3%	3.2%
Cc1ccc(C(O)/C(=N/N)c2nc3ccc([N+](=O)[O-])cc3[nH]c2=O)cc1 (stereo not given)	6.45%	-20.1%	-28.8%	-13.2%	-9.4%	-12.1%
